According to PubChem BioAssay (Tox21):
Records with an inconclusive call do not appear. Where a call stands in place of a potency, no number is given. A number with no mark means an inactive call. Activity calls are given as the source filed them. Calls come from the whole dose curve; as a rule, active = well fitted curve in the direction sought with a large enough effect in the repeat runs; inconclusive = weak or mixed curves; inactive = no such curve, though single readings can be large; an effect the other way counts as inactive or inconclusive.

Test: qHTS RealTime-Glo MT Cell Viability Assay in HepG2 cells - 8 hour (AID 1224873); note: nearly all actives have a fitted effect of over 55% in size
Conditions: RealTime-Glo luminescence; series mostly up to 76.8 µM
Procedure, shortened: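 HepG2 cells mixed with RealTime-Glo MT reagents (NanoLuc plus cell-permeant prosubstrate) were seeded at 600 cells/well, incubated 5 h at 37 C/5% CO2, then pinned with compounds in DMSO; nonlytic luminescence tracked viability during 40 h treatment.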

SMILES | Potency
N#CCCC#N | inactive
Nc1ccccc1Cl | inactive
ClCCOCOCCCl | inactive
CNC(=O)O/N=C(\C)SC | inactive
CC1CN1P(=O)(N1CC1C)N1CC1C (stereo not drawn) | inactive
BrCCCCCCBr | inactive
CNC(=O)Oc1ccccc1C1OCCO1 | inactive
O=C1CN=C(c2ccccc2)c2cc([N+](=O)[O-])ccc2N1 | inactive
O=C(NCO)NCO | inactive
CC1CCC(=O)O1 (stereo not drawn) | inactive
CCCCCCBr | inactive
O=c1oc2ccccc2c(O)c1C1CCCc2ccccc21 (stereo not drawn) | inactive
CCCCCCI | inactive
OCCBr | inactive
CCCCP(CCCC)CCCC | inactive
CCNc1nc(NC(C)C)nc(OC)n1 | inactive
CNC(=O)Oc1ccc(N(C)C)c(C)c1 | inactive

SMILES | Potency
CC1(C)C(=O)NC(=O)NC1=O | inactive
Clc1ccccc1N1CCNCC1 | inactive
ClCC(Cl)(Cl)Cl | inactive
c1ccc(N2CCNCC2)cc1 | inactive
C=CC1CC=CCC1 (stereo not drawn) | inactive
OCCSCSCCO | inactive
CC1(C)COP(Oc2ccccc2)OC1 | inactive
CC(C)CC#N | inactive
CN1CCC(O)(c2ccc(F)cc2)C(C(=O)c2ccc(F)cc2)C1 (stereo not drawn) | inactive
CC1COC2(c3ccccc3Cl)c3cc(Cl)ccc3NC(=O)CN12 (stereo not drawn) | inactive
O=C1CN2CCOC2(c2ccccc2Cl)c2cc(Cl)ccc2N1 (stereo not drawn) | inactive
ClC(Br)Br | inactive
ClC(Cl)C(Cl)Cl | inactive
C[N+](=O)[O-] | inactive
CC(N)=S | inactive
C#CCN1C(=O)COc2cc(F)c(N3C(=O)C4=C(CCCC4)C3=O)cc21 | inactive
[As]#[In] | inactive

Test: qHTS RealTime-Glo MT Cell Viability Assay in HEK293 cells - 40 hour (AID 1224874); note: nearly all actives have a fitted effect of over 50% in size
Conditions: RealTime-Glo luminescence; max response: hits give low values
Procedure, shortened: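 600 cells/well were plated with the nonlytic NanoLuc/prosubstrate reagent, pre-incubated 5 h, then given 23 nL of compound in DMSO. Incubation at 37 C for 40 h, with luminescence from viable-cell-reduced substrate read repeatedly from 0 h.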

SMILES | max response [%]
N#CCCC#N | 17.5
Nc1ccccc1Cl | 15.7
ClCCOCOCCCl | -5.52
CNC(=O)O/N=C(\C)SC | 14.5
CC1CN1P(=O)(N1CC1C)N1CC1C (stereo not drawn) | 6.96
BrCCCCCCBr | 2.7
COc1cccc(C(=O)NN(C(=O)c2cc(C)cc(C)c2)C(C)(C)C)c1C | -10
CNC(=O)Oc1ccccc1C1OCCO1 | -0.764
O=C1CN=C(c2ccccc2)c2cc([N+](=O)[O-])ccc2N1 | -17.7
O=C(NCO)NCO | 2.7
CC1CCC(=O)O1 (stereo not drawn) | -22.6
CCCCCCBr | 13.7
O=c1oc2ccccc2c(O)c1C1CCCc2ccccc21 (stereo not drawn) | 14.6
CCCCCCI | -0.352
OCCBr | 13.1
CCCCP(CCCC)CCCC | -4.34
CCNc1nc(NC(C)C)nc(OC)n1 | -7.59
CNC(=O)Oc1ccc(N(C)C)c(C)c1 | -14.9

SMILES | max response [%]
CC1(C)C(=O)NC(=O)NC1=O | -10.9
Clc1ccccc1N1CCNCC1 | 7.31
ClCC(Cl)(Cl)Cl | -0.0203
c1ccc(N2CCNCC2)cc1 | 16.9
NC(=S)C(N)=S | 4.8
C=CC1CC=CCC1 (stereo not drawn) | 3.23
OCCSCSCCO | 10.4
CC1(C)COP(Oc2ccccc2)OC1 | -1.45
CC(C)CC#N | 8.82
CN1CCC(O)(c2ccc(F)cc2)C(C(=O)c2ccc(F)cc2)C1 (stereo not drawn) | -17.3
O=C1CN2CCOC2(c2ccccc2Cl)c2cc(Cl)ccc2N1 (stereo not drawn) | -7.26
ClC(Br)Br | 9.83
[O]=[Cd] | 15.5
ClC(Cl)C(Cl)Cl | 0.239
C[N+](=O)[O-] | 18.3
CC(N)=S | 1.38
C#CCN1C(=O)COc2cc(F)c(N3C(=O)C4=C(CCCC4)C3=O)cc21 | 2.01
CC(C)(C)NCC(O)c1cc(Cl)c(N)c(Cl)c1 (stereo not drawn) | 2.03

Test: A CellTox Green Cytotoxicity Assay to monitor cytotoxicity in HEK293 cells - 24 hour (AID 1224875); note: nearly all actives have a fitted effect of over 45% in size
Conditions: CellTox Green fluorescence; series mostly up to 76.8 µM
Procedure, shortened: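 HEK293 cells, 600/well, were preincubated 5 hours and then exposed to compounds at 37 C for up to 40 hours. A cell-impermeant cyanine dye staining dead-cell DNA was read by fluorescence at 0, 8, 16, 24, 32 and 40 h time points.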

SMILES | Potency
N#CCCC#N | inactive
Nc1ccccc1Cl | inactive
ClCCOCOCCCl | inactive
CC1CN1P(=O)(N1CC1C)N1CC1C (stereo not drawn) | inactive
BrCCCCCCBr | inactive
CNC(=O)Oc1ccccc1C1OCCO1 | inactive
O=C1CN=C(c2ccccc2)c2cc([N+](=O)[O-])ccc2N1 | inactive
O=C(NCO)NCO | inactive
CC1CCC(=O)O1 (stereo not drawn) | inactive
CCCCCCBr | inactive
O=c1oc2ccccc2c(O)c1C1CCCc2ccccc21 (stereo not drawn) | inactive
OCCBr | inactive
CCCCP(CCCC)CCCC | inactive
CCNc1nc(NC(C)C)nc(OC)n1 | inactive
CNC(=O)Oc1ccc(N(C)C)c(C)c1 | inactive
Clc1ccccc1N1CCNCC1 | inactive
ClCC(Cl)(Cl)Cl | inactive

SMILES | Potency
c1ccc(N2CCNCC2)cc1 | inactive
NC(=S)C(N)=S | inactive
OCCSCSCCO | inactive
CC1(C)COP(Oc2ccccc2)OC1 | inactive
CC(C)CC#N | inactive
CN1CCC(O)(c2ccc(F)cc2)C(C(=O)c2ccc(F)cc2)C1 (stereo not drawn) | inactive
CC1COC2(c3ccccc3Cl)c3cc(Cl)ccc3NC(=O)CN12 (stereo not drawn) | inactive
O=C1CN2CCOC2(c2ccccc2Cl)c2cc(Cl)ccc2N1 (stereo not drawn) | inactive
ClC(Br)Br | inactive
[O]=[Cd] | inactive
ClC(Cl)C(Cl)Cl | inactive
C[N+](=O)[O-] | inactive
CC(N)=S | inactive
C#CCN1C(=O)COc2cc(F)c(N3C(=O)C4=C(CCCC4)C3=O)cc21 | inactive
[As]#[In] | inactive
CC(C)(C)NCC(O)c1cc(Cl)c(N)c(Cl)c1 (stereo not drawn) | inactive
